Test results: the supplement of paper PMC6411743
± gives the standard deviation of the averaged measurements. About 6,500 targets were measured; listed, in parts, are those with the largest changes and a random draw of the rest.

Compound: Nc1ncnc2c1ncn2[C@@H]1O[C@H](COP(=O)(O)OP(=O)(O)OP(=O)(O)O)[C@@H](O)[C@H]1O [adenosine triphosphate]
Test: NP40-soluble protein abundance relative to vehicle (solubility fold change) (ratio); higher = more soluble protein in presence of ATP
Summary of the method: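 Crude Jurkat lysate, prepared by Dounce homogenisation, was exposed to eight concentrations from 0.1 to 10 mM for 10 min at room temperature and then 3 min at 37 °C. Solubilisation used 0.8% NP40 with benzonase for 60 min at 4 °C, followed by ultracentrifugation and TMT labelling of the supernatant for LC-MS/MS. After vsn normalisation of intensities, each value is the fold change against the detergent-processed vehicle within each replicate, across three independent experiments.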

Chain of UniProt P25686 (P25686 whole entry, one chain of several): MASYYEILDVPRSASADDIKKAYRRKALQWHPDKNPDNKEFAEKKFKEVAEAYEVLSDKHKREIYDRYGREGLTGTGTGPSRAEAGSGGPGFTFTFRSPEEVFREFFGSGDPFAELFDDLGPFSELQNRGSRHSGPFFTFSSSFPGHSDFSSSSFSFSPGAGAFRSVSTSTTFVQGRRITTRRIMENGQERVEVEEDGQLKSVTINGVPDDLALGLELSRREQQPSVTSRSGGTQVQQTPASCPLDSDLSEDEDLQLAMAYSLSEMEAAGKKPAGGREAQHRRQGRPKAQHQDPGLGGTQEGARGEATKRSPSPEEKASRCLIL
Chain of UniProt O00764 (O00764 whole entry): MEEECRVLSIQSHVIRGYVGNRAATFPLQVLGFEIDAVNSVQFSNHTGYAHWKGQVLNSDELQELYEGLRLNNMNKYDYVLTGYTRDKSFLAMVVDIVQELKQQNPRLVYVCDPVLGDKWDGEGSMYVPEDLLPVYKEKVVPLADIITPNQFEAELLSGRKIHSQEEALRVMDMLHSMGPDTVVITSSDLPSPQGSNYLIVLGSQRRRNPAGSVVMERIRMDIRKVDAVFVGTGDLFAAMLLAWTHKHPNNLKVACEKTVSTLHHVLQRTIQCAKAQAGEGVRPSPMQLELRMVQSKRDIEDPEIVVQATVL
Chain of UniProt O43257 (O43257 whole entry): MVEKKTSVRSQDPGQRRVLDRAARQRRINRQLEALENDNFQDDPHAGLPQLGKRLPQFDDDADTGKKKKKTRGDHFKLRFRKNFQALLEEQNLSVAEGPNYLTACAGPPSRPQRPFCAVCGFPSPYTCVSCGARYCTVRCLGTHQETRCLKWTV
Chain of UniProt Q969X6 (Q969X6 whole entry, one chain of several): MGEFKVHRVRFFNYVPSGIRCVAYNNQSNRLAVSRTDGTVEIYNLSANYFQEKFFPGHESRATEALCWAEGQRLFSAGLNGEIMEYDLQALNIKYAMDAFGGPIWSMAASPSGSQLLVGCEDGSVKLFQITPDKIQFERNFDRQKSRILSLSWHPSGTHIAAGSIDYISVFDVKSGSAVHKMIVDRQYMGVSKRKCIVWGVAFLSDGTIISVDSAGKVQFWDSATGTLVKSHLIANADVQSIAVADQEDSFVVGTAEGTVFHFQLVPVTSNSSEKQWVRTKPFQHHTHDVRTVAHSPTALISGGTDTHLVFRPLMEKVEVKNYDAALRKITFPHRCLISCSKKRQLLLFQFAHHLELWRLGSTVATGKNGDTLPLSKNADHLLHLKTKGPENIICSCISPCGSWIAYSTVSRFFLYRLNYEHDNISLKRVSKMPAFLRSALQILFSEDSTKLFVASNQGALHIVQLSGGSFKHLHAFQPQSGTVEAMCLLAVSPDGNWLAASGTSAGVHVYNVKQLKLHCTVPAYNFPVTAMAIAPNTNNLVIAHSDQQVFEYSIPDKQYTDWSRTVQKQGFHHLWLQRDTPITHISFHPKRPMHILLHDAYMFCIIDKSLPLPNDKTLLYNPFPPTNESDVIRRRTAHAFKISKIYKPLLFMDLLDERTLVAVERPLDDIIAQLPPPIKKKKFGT
Chain of UniProt Q9BUN8 (Q9BUN8 whole entry, one chain of several): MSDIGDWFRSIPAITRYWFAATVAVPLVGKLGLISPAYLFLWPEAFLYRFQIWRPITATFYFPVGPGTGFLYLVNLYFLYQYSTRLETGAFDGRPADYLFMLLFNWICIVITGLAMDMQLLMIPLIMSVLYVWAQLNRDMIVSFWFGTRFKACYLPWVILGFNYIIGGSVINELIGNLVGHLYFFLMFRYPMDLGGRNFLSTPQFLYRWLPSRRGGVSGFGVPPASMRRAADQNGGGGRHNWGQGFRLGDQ
Chain of UniProt Q96EV2 (Q96EV2 whole entry, one chain of several): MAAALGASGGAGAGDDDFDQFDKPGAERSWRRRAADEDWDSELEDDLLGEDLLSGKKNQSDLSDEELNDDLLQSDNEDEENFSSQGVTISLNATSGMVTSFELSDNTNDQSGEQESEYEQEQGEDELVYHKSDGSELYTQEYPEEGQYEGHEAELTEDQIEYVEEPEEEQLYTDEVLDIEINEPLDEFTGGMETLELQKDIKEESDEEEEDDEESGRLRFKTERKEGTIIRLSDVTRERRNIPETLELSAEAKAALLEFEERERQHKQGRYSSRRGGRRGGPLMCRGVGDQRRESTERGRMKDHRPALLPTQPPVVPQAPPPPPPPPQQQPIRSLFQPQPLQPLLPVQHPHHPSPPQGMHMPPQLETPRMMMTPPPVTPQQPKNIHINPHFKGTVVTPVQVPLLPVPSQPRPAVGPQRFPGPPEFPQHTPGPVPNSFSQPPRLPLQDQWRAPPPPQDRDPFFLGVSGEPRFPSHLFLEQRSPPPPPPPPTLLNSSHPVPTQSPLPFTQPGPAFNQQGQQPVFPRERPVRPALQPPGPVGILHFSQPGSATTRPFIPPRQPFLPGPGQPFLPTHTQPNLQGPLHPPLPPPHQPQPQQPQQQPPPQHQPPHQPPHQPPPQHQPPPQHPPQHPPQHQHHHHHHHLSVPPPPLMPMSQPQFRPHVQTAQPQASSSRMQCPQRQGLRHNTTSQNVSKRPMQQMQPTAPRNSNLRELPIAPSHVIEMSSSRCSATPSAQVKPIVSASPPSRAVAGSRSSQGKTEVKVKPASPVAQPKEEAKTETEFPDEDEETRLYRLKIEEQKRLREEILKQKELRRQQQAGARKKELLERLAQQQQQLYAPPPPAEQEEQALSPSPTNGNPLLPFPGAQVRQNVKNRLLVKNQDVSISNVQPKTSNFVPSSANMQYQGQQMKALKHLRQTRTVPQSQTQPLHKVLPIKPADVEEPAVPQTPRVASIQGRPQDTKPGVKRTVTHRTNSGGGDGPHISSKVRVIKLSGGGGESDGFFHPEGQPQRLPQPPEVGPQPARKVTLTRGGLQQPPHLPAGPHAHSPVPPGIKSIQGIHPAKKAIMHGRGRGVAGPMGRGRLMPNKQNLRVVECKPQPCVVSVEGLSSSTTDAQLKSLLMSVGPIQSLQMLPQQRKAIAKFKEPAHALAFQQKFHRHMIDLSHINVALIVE
Chain of UniProt Q86YR5 (Q86YR5 whole entry, one chain of several): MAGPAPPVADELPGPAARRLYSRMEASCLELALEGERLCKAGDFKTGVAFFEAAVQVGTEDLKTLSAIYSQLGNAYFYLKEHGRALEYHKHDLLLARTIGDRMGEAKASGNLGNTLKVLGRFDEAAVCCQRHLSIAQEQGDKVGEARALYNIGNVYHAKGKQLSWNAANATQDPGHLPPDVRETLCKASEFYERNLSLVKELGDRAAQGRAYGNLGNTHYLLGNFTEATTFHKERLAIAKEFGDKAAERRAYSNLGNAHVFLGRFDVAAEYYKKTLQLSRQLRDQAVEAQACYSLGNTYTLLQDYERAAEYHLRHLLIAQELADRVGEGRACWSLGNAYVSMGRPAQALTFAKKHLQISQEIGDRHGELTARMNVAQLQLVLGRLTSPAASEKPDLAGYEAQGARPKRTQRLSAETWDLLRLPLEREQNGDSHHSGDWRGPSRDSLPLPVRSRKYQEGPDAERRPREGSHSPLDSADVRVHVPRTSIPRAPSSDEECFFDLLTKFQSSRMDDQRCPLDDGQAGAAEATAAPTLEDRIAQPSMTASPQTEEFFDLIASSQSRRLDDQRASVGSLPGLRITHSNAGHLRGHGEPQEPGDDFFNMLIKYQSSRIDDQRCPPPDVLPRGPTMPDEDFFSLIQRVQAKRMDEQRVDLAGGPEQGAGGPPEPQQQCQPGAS
Chain of UniProt O00560 (O00560 whole entry): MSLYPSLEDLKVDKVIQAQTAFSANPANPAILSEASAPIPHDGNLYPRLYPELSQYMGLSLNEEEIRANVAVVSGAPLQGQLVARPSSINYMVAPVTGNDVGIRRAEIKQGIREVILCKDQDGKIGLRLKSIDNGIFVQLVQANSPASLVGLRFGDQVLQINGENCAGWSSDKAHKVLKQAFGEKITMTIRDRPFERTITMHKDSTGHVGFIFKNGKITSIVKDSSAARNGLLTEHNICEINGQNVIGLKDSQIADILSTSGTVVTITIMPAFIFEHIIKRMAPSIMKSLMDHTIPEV
Chain of UniProt B0I1T2 (B0I1T2 whole entry): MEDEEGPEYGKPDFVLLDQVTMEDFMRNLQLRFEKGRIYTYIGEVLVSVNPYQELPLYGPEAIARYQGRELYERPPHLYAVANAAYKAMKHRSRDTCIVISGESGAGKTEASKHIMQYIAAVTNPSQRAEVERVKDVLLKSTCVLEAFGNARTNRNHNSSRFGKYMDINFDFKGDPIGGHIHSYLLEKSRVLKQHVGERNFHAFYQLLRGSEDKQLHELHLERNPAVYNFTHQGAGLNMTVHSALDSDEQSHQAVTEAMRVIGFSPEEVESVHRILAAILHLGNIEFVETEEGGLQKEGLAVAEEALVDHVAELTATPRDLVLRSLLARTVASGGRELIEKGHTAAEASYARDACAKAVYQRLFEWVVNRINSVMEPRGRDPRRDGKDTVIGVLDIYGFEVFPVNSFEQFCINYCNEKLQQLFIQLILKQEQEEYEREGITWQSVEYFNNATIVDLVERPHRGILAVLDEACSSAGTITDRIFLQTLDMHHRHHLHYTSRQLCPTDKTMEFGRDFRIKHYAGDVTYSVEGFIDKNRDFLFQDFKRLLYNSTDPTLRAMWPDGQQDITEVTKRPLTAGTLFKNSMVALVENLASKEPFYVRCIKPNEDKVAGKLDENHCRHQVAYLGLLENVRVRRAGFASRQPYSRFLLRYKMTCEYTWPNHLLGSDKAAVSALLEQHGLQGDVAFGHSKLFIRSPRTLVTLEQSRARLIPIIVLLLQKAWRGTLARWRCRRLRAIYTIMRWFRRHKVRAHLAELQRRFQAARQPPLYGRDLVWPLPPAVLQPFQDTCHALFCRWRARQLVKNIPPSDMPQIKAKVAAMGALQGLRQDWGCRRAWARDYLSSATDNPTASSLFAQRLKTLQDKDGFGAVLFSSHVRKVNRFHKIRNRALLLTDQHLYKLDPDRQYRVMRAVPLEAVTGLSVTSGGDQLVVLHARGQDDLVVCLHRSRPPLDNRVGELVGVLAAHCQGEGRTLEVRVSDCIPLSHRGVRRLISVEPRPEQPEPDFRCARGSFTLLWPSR

Target	NP40-soluble protein abundance (concentration: 1mM)	NP40-soluble protein abundance (concentration: 2mM)	NP40-soluble protein abundance (concentration: 4mM)	NP40-soluble protein abundance (concentration: 6mM)	NP40-soluble protein abundance (concentration: 8mM)	NP40-soluble protein abundance (concentration: 10mM)
F6S7C4|Q8NEM7|Q8NEM7-2|Q8NEM7-3|R4GND2 (UniProt Q8NEM7)	1.09 ± 0.12	1.15 ± 0.1	1.14 ± 0.093	1.12 ± 0.13	1.16 ± 0.093	1.2 ± 0.11
H3BSH7|Q969X6|Q969X6-3 (UniProt Q969X6)	1.1 ± 0.14	1.21 ± 0.03	1.26 ± 0.058	1.425 ± 0.0083	1.46 ± 0.084	1.78 ± 0.047
ZNHIT1 (UniProt O43257)	1.12 ± 0.047	1.16 ± 0.012	1.27 ± 0.042	1.3 ± 0.037	1.16 ± 0.037	1.19 ± 0.073
I3L0W4|Q96F10 (UniProt Q96F10)	0.98 ± 0.13	0.932 ± 0.07	0.962 ± 0.073	0.963 ± 0.064	0.94 ± 0.025	0.944 ± 0.035
SETD1A (UniProt O15047)	0.962 ± 0.038	0.97 ± 0.018	0.979 ± 0.022	0.997 ± 0.044	0.969 ± 0.049	0.997 ± 0.046
B4E1G1|E5RGY0|Q9BUN8|Q9BUN8-2 (UniProt Q9BUN8)	0.948 ± 0.084	0.979 ± 0.12	0.989 ± 0.083	0.975 ± 0.1	0.955 ± 0.021	1 ± 0.056
I3L0L6|Q9H6Y7 (UniProt Q9H6Y7)	0.901 ± 0.033	0.93 ± 0.016	0.896 ± 0.051	0.962 ± 0.064	0.921 ± 0.066	0.864 ± 0.065
MYO1G (UniProt B0I1T2)	3.09 ± 0.27	3.32 ± 0.48	3.48 ± 0.58	3.19 ± 0.4	3.7 ± 0.64	3.52 ± 0.5
C9JRD2|C9JXB9|P25686|P25686-2 (UniProt P25686)	0.969 ± 0.038	0.956 ± 0.019	0.956 ± 0.022	0.971 ± 0.06	0.973 ± 0.016	0.977 ± 0.025
K7ENL9|Q96DM3 (UniProt Q96DM3)	1.04 ± 0.097	0.984 ± 0.027	1.02 ± 0.029	1.02 ± 0.058	1.02 ± 0.061	0.985 ± 0.03
MAN2B1 (UniProt O00754)	0.94 ± 0.027	0.948 ± 0.017	0.957 ± 0.023	0.887 ± 0.057	0.917 ± 0.038	0.93 ± 0.018
E5RG17|Q6P1N9 (UniProt Q6P1N9)	0.989 ± 0.02	0.974 ± 0.013	0.965 ± 0.02	0.963 ± 0.052	0.937 ± 0.019	0.968 ± 0.019
UniProt O15392|O15392-2	0.961 ± 0.1	2.09 ± 1.6	1.13 ± 0.09	1.23 ± 0.031	1.26 ± 0.092	1.31 ± 0.16
J3KTE4|J3QR09|P84098 (UniProt P84098)	1.01 ± 0.053	1 ± 0.027	0.968 ± 0.07	0.966 ± 0.043	0.908 ± 0.057	1.05 ± 0.094
C9JJN9|Q8N3P4|Q8N3P4-2|Q8N3P4-3 (UniProt Q8N3P4)	1.01 ± 0.053	0.984 ± 0.04	0.994 ± 0.068	0.9606 ± 0.0047	0.955 ± 0.039	0.979 ± 0.023
E9PRY8|P29692|P29692-2|P29692-3|P29692-4 (UniProt P29692)	0.959 ± 0.054	0.931 ± 0.034	0.894 ± 0.03	0.912 ± 0.091	0.88 ± 0.042	0.865 ± 0.015
F8W057|Q9GZN1|Q9GZN1-2 (UniProt Q9GZN1)	1.07 ± 0.034	1.11 ± 0.034	1.1 ± 0.065	1.03 ± 0.089	1.2 ± 0.028	1.17 ± 0.089
H7C0H2|Q96EV2|H0Y3K4 (UniProt Q96EV2)	0.963 ± 0.093	0.942 ± 0.056	0.956 ± 0.086	0.982 ± 0.075	0.958 ± 0.067	0.951 ± 0.059
A0A0D9SEU5|Q6VN20|Q6VN20-3|R4GMX8 (UniProt Q6VN20)	0.968 ± 0.017	0.944 ± 0.05	0.979 ± 0.02	0.996 ± 0.11	0.935 ± 0.028	0.951 ± 0.036
A0A0X1KG71 (UniProt Q8WX92)	0.9808 ± 0.0083	0.989 ± 0.012	0.9482 ± 0.0081	0.959 ± 0.033	0.959 ± 0.022	0.956 ± 0.023
J3QL71|Q96FV2 (UniProt Q96FV2)	0.96 ± 0.029	0.97 ± 0.011	0.98 ± 0.025	0.944 ± 0.019	0.959 ± 0.032	0.984 ± 0.015
E7EX59|E9PDR0|P05166|P05166-2|E7EUY3 (UniProt P05166)	0.992 ± 0.049	0.971 ± 0.02	0.968 ± 0.012	0.973 ± 0.046	0.998 ± 0.033	0.979 ± 0.03
A0A0C4DGB9|Q9H2U2 (UniProt Q9H2U2)	0.971 ± 0.022	0.97 ± 0.029	0.953 ± 0.03	0.93 ± 0.051	0.952 ± 0.038	0.919 ± 0.037
A0A0B4J2C3|P13693|Q5W0H4 (UniProt P13693)	0.95 ± 0.025	0.942 ± 0.021	0.915 ± 0.025	0.923 ± 0.05	0.919 ± 0.035	0.909 ± 0.048
A0A0A0MSK4|Q86YR5|Q86YR5-4 (UniProt Q86YR5)	0.972 ± 0.037	0.99 ± 0.074	0.9991 ± 0.0089	1.018 ± 0.0076	0.96 ± 0.021	0.981 ± 0.05
A0A0C4DGQ5|P04632 (UniProt P04632)	0.9315 ± 0.0081	0.964 ± 0.077	0.923 ± 0.022	0.884 ± 0.039	0.885 ± 0.0089	0.875 ± 0.06
B7ZBK4|Q92664 (UniProt Q92664)	1.02 ± 0.021	1.03 ± 0.035	1 ± 0.042	0.9904 ± 0.0034	0.989 ± 0.026	0.976 ± 0.053
PDXK (UniProt O00764)	1.02 ± 0.12	0.987 ± 0.058	1.01 ± 0.066	0.935 ± 0.14	0.989 ± 0.058	0.981 ± 0.051
PSMD12 (UniProt O00232)	0.938 ± 0.063	0.894 ± 0.035	0.863 ± 0.015	0.843 ± 0.025	0.898 ± 0.031	0.885 ± 0.035
UniProt O00560|O00560-2	0.95 ± 0.073	0.946 ± 0.041	0.937 ± 0.04	0.896 ± 0.077	0.9459 ± 0.0062	0.957 ± 0.031
